Data published in PubChem BioAssay (EPA / NIEHS).
Active and inactive are the calls of the source. Rule for the calls: active = hit-call score of the fitted dose curve at least 0.9, where 1 is the maximum; inactive = score below 0.9.

Read-out: CYP4A11 (gene 1579)
Experiment: LTEA_HepaRG_CYP4A11: Life Technologies and Expression Analysis (LTEA) Assay for CYP4A11 using HepaRG (AID 2283486)
Settings: mRNA level, 48 h; actives raise or lower the signal
Procedure, shortened: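 Differentiated HepaRG cells, 48 h after plating, exposed in duplicate for 48 h to 8 half-log concentrations up to 100 uM in 0.5% DMSO in serum-free induction medium. CYP4A11 mRNA measured by TaqMan qRT-PCR, normalized to ACTB, GAPDH and POLR2A.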

Sequence of Cytochrome P450 3A4 (Homo sapiens) (P08684 whole entry, looked up): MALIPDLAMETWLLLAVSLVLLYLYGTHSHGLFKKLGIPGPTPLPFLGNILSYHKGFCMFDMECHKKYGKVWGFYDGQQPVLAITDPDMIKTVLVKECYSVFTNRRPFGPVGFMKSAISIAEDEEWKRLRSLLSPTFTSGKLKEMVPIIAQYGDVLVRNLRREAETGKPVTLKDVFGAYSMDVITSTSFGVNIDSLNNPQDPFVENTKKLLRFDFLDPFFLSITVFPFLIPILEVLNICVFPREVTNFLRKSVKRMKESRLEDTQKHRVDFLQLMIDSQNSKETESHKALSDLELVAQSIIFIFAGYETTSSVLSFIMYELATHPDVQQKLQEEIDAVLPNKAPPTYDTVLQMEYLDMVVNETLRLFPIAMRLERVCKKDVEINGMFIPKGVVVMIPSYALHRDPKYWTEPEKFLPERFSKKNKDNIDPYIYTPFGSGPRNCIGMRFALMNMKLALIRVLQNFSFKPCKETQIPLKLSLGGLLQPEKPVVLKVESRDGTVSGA

SMILES | outcome | AC50
CCCCOC(=O)c1ccc(O)cc1 | inactive | 
O=c1ccc2ccccc2o1 | inactive | 
CC(C)(c1cc(Br)c(O)c(Br)c1)c1cc(Br)c(O)c(Br)c1 | inactive | 
CCOC(=O)O[C@H](C)OC(=O)c1ccc2c(c1)cc(C(=O)NC1CCN(C(C)C)CC1)n2Cc1cc(-c2ccc(Cl)s2)on1 |  | 47.2 µM (active)
CC1(C)NC(=O)N(c2ccc([N+](=O)[O-])c(C(F)(F)F)c2)C1=O |  | 69.3 µM (active)
Cc1occc1C(=O)Nc1ccc(C(=O)N2CCC(F)(F)/C(=C\C(=O)N3CCC(N4CCCCC4)CC3)c3ccccc32)cc1 |  | 49 µM (active)
COc1ccc2cc(S(=O)(=O)N[C@H](CC(=O)N[C@H](Cc3ccc(CN4[C@H](C)CCC[C@@H]4C)cc3)C(=O)N(C)C(C)C)c3ccc4c(c3)OCO4)ccc2c1 |  | 20.7 µM (active)
CCCCCCCC[Si](OCC)(OCC)OCC | inactive | 
O=C(O)c1ccccc1C(=O)OCc1ccccc1 |  | 26.2 µM (active)
Cc1oc2c(NC(=O)c3c(Cl)cccc3Cl)cccc2c1C(C)(C)O |  | 24.6 µM (active)
Cc1ccc(C(C)C)cc1 | inactive | 
O=CCCCC=O | inactive | 
CC(=O)N1CCN(c2ccc(OC[C@H]3CO[C@](Cn4ccnc4)(c4ccc(Cl)cc4Cl)O3)cc2)CC1 |  | 12.4 µM (active)
CC(C)(C)c1csc(-c2cc3cc(OCc4ccccc4CC(=O)O)ccc3o2)n1 |  | 23.2 µM (active)
CCN(Cc1cccc(S(=O)(=O)O)c1)c1ccc(C(=C2C=CC(=[N+](CC)Cc3cccc(S(=O)(=O)O)c3)C=C2)c2ccccc2S(=O)(=O)[O-])cc1 | inactive | 
O=C(O)Cn1c(=O)n(Cc2ccc(Br)cc2F)c(=O)c2ccc(Cl)cc21 | inactive | 
CN(C)c1ccc(C(=C2C=CC(=[N+](C)C)C=C2)c2ccc(N(C)C)cc2)cc1 |  | 3.37 µM (active)
CC/C(=C(/CC)c1ccc(O)cc1)c1ccc(O)cc1 |  | 83.4 µM (active)
CCCOC(=O)c1cc(O)c(O)c(O)c1 |  | 6.67 µM (active)

SMILES | outcome | AC50
O=C(Nc1ccc(Cl)cc1)Nc1ccc(Cl)c(Cl)c1 |  | 28.7 µM (active)
c1ccc2ccccc2c1 | inactive | 
CO[C@H]1/C=C/O[C@@]2(C)Oc3c(C)c(O)c4c(O)c(c(/C=N/N5CCN(C)CC5)c(O)c4c3C2=O)NC(=O)/C(C)=C\C=C\[C@H](C)[C@H](O)[C@@H](C)[C@@H](O)[C@@H](C)[C@H](OC(C)=O)[C@@H]1C |  | 0.593 µM (active)
CC(C)(C)c1cc(/C=C2\SC(N)=NC2=O)cc(C(C)(C)C)c1O |  | 29.1 µM (active)
C[C@]12CC[C@@H]3c4ccc(O)cc4CC[C@H]3[C@@H]1CC[C@H]2O |  | 78.2 µM (active)
Cc1cc2c(cc1C(F)(F)F)N(C(=O)Nc1ccc(Oc3cccnc3C)nc1)CC2 |  | 52.6 µM (active)
Clc1ccccc1C(c1ccccc1)(c1ccccc1)n1ccnc1 |  | 15.8 µM (active)
CCCCCCCCCCCO | inactive | 
CN1C(=O)N(c2ccccc2Br)Cc2cnc(Nc3ccc4c(c3)OCC(CO)O4)nc21 (centres undefined) |  | 50 µM (active)
Cc1c2ccccc2c(C)c2c1ccc1ccccc12 |  | 33.2 µM (active)
CC(C)(O)c1ccc(CNC(=O)c2cccnc2Oc2ccc3nonc3c2)cc1 | inactive | 
COc1cc(C(=O)NC2CCN(C)CC2)ccc1Nc1ncc2c(n1)N(C1CCCC1)CC(F)(F)C(=O)N2C |  | 3.34 µM (active)
Cc1cn([C@H]2C[C@H](N=[N+]=[N-])[C@@H](CO)O2)c(=O)[nH]c1=O | inactive | 
CCCCOC(=O)CC(CC(=O)OCCCC)(OC(C)=O)C(=O)OCCCC | inactive | 
CN(C)C(=O)C1(N2CCCCC2)CCN(CC[C@@]2(c3ccc(Cl)c(Cl)c3)CN(C(=O)c3ccccc3)CCO2)CC1 |  | 14.9 µM (active)
CCCCCc1ccc(N)cc1 | inactive | 
CCO[Si](CCCNC(N)=O)(OCC)OCC | inactive | 
O=C1c2ccccc2C(=O)N1CCc1noc(-c2ccc(CN3CCCCCC3)s2)n1 | inactive | 

Read-out: Cytochrome P450 3A4 (Homo sapiens) (UniProt P08684)
Experiment: LTEA_HepaRG_CYP3A4: Life Technologies and Expression Analysis (LTEA) Assay for CYP3A4 using HepaRG (AID 2283487)
Settings: mRNA level, 48 h; actives raise or lower the signal
Procedure, shortened: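 In a human hepatic line (HepaRG), duplicate wells were treated 48 h with up to 100 uM chemical in half-log dilutions. Endpoint: CYP3A4 mRNA induction or loss relative to 0.5% DMSO vehicle, by qRT-PCR.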

SMILES | outcome | AC50
CCCCOC(=O)c1ccc(O)cc1 | inactive | 
O=c1ccc2ccccc2o1 | inactive | 
CC(C)(c1cc(Br)c(O)c(Br)c1)c1cc(Br)c(O)c(Br)c1 | inactive | 
CCOC(=O)O[C@H](C)OC(=O)c1ccc2c(c1)cc(C(=O)NC1CCN(C(C)C)CC1)n2Cc1cc(-c2ccc(Cl)s2)on1 | inactive | 
Cc1occc1C(=O)Nc1ccc(C(=O)N2CCC(F)(F)/C(=C\C(=O)N3CCC(N4CCCCC4)CC3)c3ccccc32)cc1 | inactive | 
COc1ccc2cc(S(=O)(=O)N[C@H](CC(=O)N[C@H](Cc3ccc(CN4[C@H](C)CCC[C@@H]4C)cc3)C(=O)N(C)C(C)C)c3ccc4c(c3)OCO4)ccc2c1 |  | 24 µM (active)
CCCCCCCC[Si](OCC)(OCC)OCC | inactive | 
O=C(O)c1ccccc1C(=O)OCc1ccccc1 | inactive | 
Cc1oc2c(NC(=O)c3c(Cl)cccc3Cl)cccc2c1C(C)(C)O |  | 81.9 µM (active)
Cc1ccc(C(C)C)cc1 | inactive | 
O=CCCCC=O | inactive | 
CC(C)(C)c1csc(-c2cc3cc(OCc4ccccc4CC(=O)O)ccc3o2)n1 |  | 76.1 µM (active)
CCN(Cc1cccc(S(=O)(=O)O)c1)c1ccc(C(=C2C=CC(=[N+](CC)Cc3cccc(S(=O)(=O)O)c3)C=C2)c2ccccc2S(=O)(=O)[O-])cc1 | inactive | 
CCCOC(=O)c1cc(O)c(O)c(O)c1 |  | 1.14 µM (active)
CC(C)(C)c1cc(/C=C2\SC(N)=NC2=O)cc(C(C)(C)C)c1O |  | 90.9 µM (active)
C[C@]12CC[C@@H]3c4ccc(O)cc4CC[C@H]3[C@@H]1CC[C@H]2O | inactive | 
Cc1cc2c(cc1C(F)(F)F)N(C(=O)Nc1ccc(Oc3cccnc3C)nc1)CC2 |  | 1.89 µM (active)
CCCCCCCCCCCO | inactive | 
CN1C(=O)N(c2ccccc2Br)Cc2cnc(Nc3ccc4c(c3)OCC(CO)O4)nc21 (centres undefined) |  | 89.6 µM (active)
Cc1c2ccccc2c(C)c2c1ccc1ccccc12 |  | 78.8 µM (active)
CC(C)(O)c1ccc(CNC(=O)c2cccnc2Oc2ccc3nonc3c2)cc1 |  | 8.42 µM (active)
COc1cc(C(=O)NC2CCN(C)CC2)ccc1Nc1ncc2c(n1)N(C1CCCC1)CC(F)(F)C(=O)N2C | inactive | 
Cc1cn([C@H]2C[C@H](N=[N+]=[N-])[C@@H](CO)O2)c(=O)[nH]c1=O | inactive | 
CN(C)C(=O)C1(N2CCCCC2)CCN(CC[C@@]2(c3ccc(Cl)c(Cl)c3)CN(C(=O)c3ccccc3)CCO2)CC1 |  | 25.7 µM (active)
CCCCCc1ccc(N)cc1 | inactive | 
CCO[Si](CCCNC(N)=O)(OCC)OCC | inactive | 
O=C1c2ccccc2C(=O)N1CCc1noc(-c2ccc(CN3CCCCCC3)s2)n1 | inactive | 
